# Screening data: PubChem BioAssay, National Center for Advancing Translational Sciences (NCATS)
# NPC1 prom act: activates the NPC1 promoter | Potency, µM (highest dose often 9.22 µM), inactives show top-dose activation, hits mostly activators | 320,000 tested, 2.4% active | AID 485313 | Huh7 NPC1 promoter luciferase reporter, 24 h; further: % of control where 0% means no effect; nearly all actives have a fitted effect of over 60% in size
#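 Stably transfected Huh7 (NPC1 promoter→luciferase), 1500 cells/well in Opti-MEM + 10% FBS, 2 h settle, then compound 24 h at 37 °C. Luminescence after 10 min with Amplite reagent.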
# FLuc counter: firefly luciferase modulation, counter-screen for miR-21 project; Potency, µM (top dose mostly 57.5 µM), without a hit: at the highest dose activity change, negative = inhibition, most hits filed as inhibitors; purified FLuc, Km substrates, luminescence inhibition; 360,000 tested, 6.9% active;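 further: plate controls were vehicle for no effect and reference inhibitor for full effect; nearly all actives have a fitted effect of over 55% in size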
# Target sequence (P08659 whole entry, looked up): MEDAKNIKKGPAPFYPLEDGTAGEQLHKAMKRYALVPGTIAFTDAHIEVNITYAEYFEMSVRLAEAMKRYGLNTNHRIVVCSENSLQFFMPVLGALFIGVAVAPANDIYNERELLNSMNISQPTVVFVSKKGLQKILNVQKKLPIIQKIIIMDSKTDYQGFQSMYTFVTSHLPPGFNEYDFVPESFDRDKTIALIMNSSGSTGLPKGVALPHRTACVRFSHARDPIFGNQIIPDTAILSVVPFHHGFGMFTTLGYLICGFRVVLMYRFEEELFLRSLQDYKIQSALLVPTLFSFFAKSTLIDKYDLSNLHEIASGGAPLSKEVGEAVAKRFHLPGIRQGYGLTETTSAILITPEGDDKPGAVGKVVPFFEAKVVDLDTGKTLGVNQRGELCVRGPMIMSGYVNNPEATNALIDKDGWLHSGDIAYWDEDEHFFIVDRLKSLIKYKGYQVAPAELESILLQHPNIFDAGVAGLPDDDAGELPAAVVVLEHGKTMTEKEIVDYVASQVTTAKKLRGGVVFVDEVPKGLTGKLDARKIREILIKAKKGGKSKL
#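 Biochemical qHTS of compounds, final roughly 60 µM downward over six points, against 10 nM purified firefly luciferase using Km concentrations of substrates (10 uM D-luciferin, 10 uM ATP) in Tris acetate pH 7.5 buffer; luminescence output.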
# SMN2 splice up: increases expression of the SMN2 splice variant; HEK293 SMN2-luciferase splicing reporter, luminescence, 30-36 h; Potency, µM (titrated, usually from 46.1 µM), for inactives: at the highest dose activity change, positive = activation, hits mostly activators; 210,000 tested, 2.8% active; further: % of control where 0% means no effect; nearly all actives have a fitted effect of over 55% in size
#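 HEK293 cells carry an SMN2 minigene-luciferase reporter in which exon 7 inclusion puts luciferase in frame. Cells were seeded at 2000 cells/well, attached for 10-12 hours, then exposed to compounds for 30-36 hours at 37C before ONE-Glo luminescence.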
# ELG1 DNA repair: blocks ELG1-dependent DNA repair in HEK293T cells; 330,000 tested, 2.3% active; Potency, µM (doses to about 46.1 µM), for inactives: at the top dose activity change, negative = inhibition, actives largely listed as inhibitors; HEK293T ELG1-luciferase reporter, luminescence, 16 h; DNA damage induced by 5-fluorouridine; further: on the % scale 0 is the no-effect control and ±100 the full control effect; nearly all actives have a fitted effect of over 55% in size
#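 HEK293T cells expressing luciferase-tagged ELG1 (2,000/well) received 5-Fluorouridine plus compound or DMSO for 16 hr at 37 °C. Luciferase was read by ONE-Glo luminescence after 30 min at room temperature.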
# Rab9 prom act: Rab9 promoter activation; Huh7 Rab9 promoter-luciferase reporter, luminescence, 24 h; Potency, µM (top dose mostly 9.22 µM), inactives show at the highest dose activation, negative = inhibition, hits mostly activators; 320,000 tested, 2.8% active; further: % of control where 0% means no effect; nearly all actives have a fitted effect of over 60% in size
#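 Stable Rab9-luc Huh7, 1500 cells/well, 2 h settle; cmpd in DMSO, 24 h, 37 °C/5% CO2; luciferase reagent 10 min RT; luminescence.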
# ELG1 genotox: inducers of genotoxicity in HEK293T ELG1-luciferase cells; HEK293T ELG1-luciferase reporter, luminescence, 16 h; Potency, µM (highest dose often 46 µM), for inactives: at the highest dose activity change, positive = activation, usual class: activators; 330,000 tested, 1.3% active; AID 504466; further: % of control where 0% means no effect; nearly all actives have a fitted effect of over 60% in size
#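 Screening used a luciferase reporter fused to human ELG1 in HEK293T cells. Luminescence was read on a CCD plate imager after 16 hr exposure and 30 min ONE-Glo incubation.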
# An asterisk follows results filed as active; ? = inconclusive; . = not tested or not shown; [ ] = dose if it differs, or a comment. Sampled rows, rich in hits. Any-hit rate of the full collection: about 9.3%. The call rests on the fitted dose curve; in most records, active means well fitted curve in the direction sought with a large enough effect; inconclusive means small, poorly fitted or top-dose-only effect, or another doubt; inactive means no such curve, though single readings can be large; an effect the other way counts as inactive or inconclusive. Potency means the concentration at half of the fitted maximal effect.
SMILES,NPC1 prom act,FLuc counter,SMN2 splice up,ELG1 DNA repair,Rab9 prom act,ELG1 genotox
Cn1ccnc1Sc1ccc(/C=N/NC(=O)c2ccccc2[N+](=O)[O-])cc1[N+](=O)[O-],2%,1%,4%,-6%,-2%,0%
CC1=C(c2ccc(C)cc2)S(=O)(=O)N(Cc2ccc(C(=O)NCc3ccccc3F)cc2)C1=O,.,-6%,.,.,.,.
C/C(N)=C(/C#N)C(=O)CSc1nnc(Nc2cccc(C)c2C)s1,?,17µM*,?,?,?,15%
Cc1cc(C(=O)CSc2nc3ccccc3o2)c(C)n1C1CC1,2.2µM*,13µM*,11µM*,?,2.2µM*,18µM*
CN(c1ccccc1)S(=O)(=O)c1cccc(NC(=O)CSc2n[nH]c(N)n2)c1,-1%,-13%,.,21µM*,-4%,-11%
Cc1c(-c2nc(-c3ccc(C(F)(F)F)cc3)no2)n(C)oc1=O,?,.,.,?,?,5%
CCCCN(CCCC)c1ncnc2c1cnn2-c1cccc(C)c1,.,-8%,.,.,.,.
COc1ccc(/C=C/C(=O)c2ccc(C(=O)/C=C/c3ccc(OC)c(OC)c3)cc2)cc1OC,-6%,2%,.,?,-5%,3%
CC(C)CCNC(=O)C(c1ccc(O)cc1)N(Cc1cccs1)C(=O)C1COc2ccccc2O1 (centres undefined),-3%,0%,-16%,21µM*,-4%,-12%
COc1ccc(/C=C/C(=O)c2cc(F)ccc2OC(=O)c2ccccc2OC)cc1OC,-14%,-13%,-10%,?,-21%,-8%
CC(C)c1nnc(N2C(=O)c3oc4ccccc4c(=O)c3C2c2ccccc2F)s1 (centres undefined),.,4%,11%,.,.,.
CCC(C)n1c(SCC(=O)/C(C#N)=C(\C)N)nc2ccccc2c1=O (centres undefined),-6%,1%,-7%,-9%,2%,5%
CC(C)(C)[C@H]1COC(=O)[C@H](NC(=O)OCC2c3ccccc3-c3ccccc32)C/C=C\C[C@@H](CC(=O)N(CCO)Cc2ccccc2)C(=O)N1,.,.,.,10µM*,.,-12%
COc1cc(OC)cc(C(=O)Nc2ccc(Nc3ccccc3)cc2)c1,12%,?,.,?,7%,8%
Cc1cc(Br)cc(/C=N/NC(=O)c2ccc3c(c2)OCO3)c1O,-30%,?,.,?,-6%,13%
O=C(/C=C/c1ccccc1F)c1ccoc1,-4%,12µM*,1%,7%,4%,-1%
CN(CC(=O)Nc1cccnc1)S(=O)(=O)c1ccc(Br)cc1,0%,1%,.,3%,18%,-2%
CCOc1ccc2nc(NS(C)(=O)=O)sc2c1,7%,17µM*,14µM*,?,1%,?
Cc1nn(C(C)C(=O)N2CCCCC2)c(=O)c2c1sc1ccccc12 (centres undefined),-5%,-4%,-10%,3%,9%,-4%
NNC(=O)CN1CCCc2ccccc21,-2%,12µM*,23%,?,3%,?
CC(=O)N(Cc1ccc(F)cc1)C1=C(NCc2ccccc2)C(=O)c2ccccc2C1=O,-26%,-12%,-49%,21µM*,-32%,-9%
COc1ccc(C(=O)CC(=O)C(=O)Nc2ccccc2C(F)(F)F)cc1,-4%,1%,.,?,-4%,-3%
CC(C)(O)[C@H]1Cc2cc3ccc(=O)oc3cc2O1,?,12µM*,.,?,3%[1.84 µM],?
O=C(COc1cccc2c1CCN(Cc1ccc(Cl)cc1)C2=O)N1CCOCC1,-5%,-1%,-46%,12µM*,-2%,-14%
Cc1cc(OCC(=O)Nc2ccc(CN3CCOCC3)cc2)ccc1Cl,0%,-8%,.,-29%,-12%,-4%
SMILES,NPC1 prom act,FLuc counter,SMN2 splice up,ELG1 DNA repair,Rab9 prom act,ELG1 genotox
Cn1cccc1C(=O)C(=O)Nc1ccc(F)c(F)c1,2µM*,11µM*,11µM*,?,1.3µM*,?
CC(=O)Oc1ccc2c(=O)c(N3C(=O)c4ccccc4C3=O)c(C)oc2c1,1%,-2%,?,11%,2%,1%
O=C(/C=C/NNC(=O)c1ccc(Cl)cc1)c1ccccc1,-1%,?,7%,1%,1%,-4%
COc1ccc(C2C(C(=O)c3ccco3)=C(O)C(=O)N2CC2CCCO2)cc1 (centres undefined),0%,1%,.,-11%,-1%,-11%
CN(c1ccc(C(=O)NCCc2ccccc2)cc1)S(C)(=O)=O,1.4µM*,5.4µM*,14µM*,?,0.63µM*,1.6µM*
Cc1ccc(CCNC(=O)c2ccc3c(c2)nc2n3CCOC2)cc1,.,-18%,.,.,.,.
COc1cc(OC)c(NC(=O)CCS(=O)(=O)c2ccc3c(c2)oc(=O)n3C)cc1Cl,.,-2%,.,.,.,.
C=CCNc1nc(N2CCCCC2)c(C#N)c2c1CN(Cc1ccccc1)CC2,5%,0%,.,23µM*,2%,-18%
COc1cc(C(=O)CSc2nccn2C)cc(OC)c1OC,0%,-1%,.,0%,8%,11%
O=C(NNc1c(Cl)cc(Cl)cc1Cl)c1cccc([N+](=O)[O-])c1,0%,4%,-12%,14%,-8%,-1%
Cc1nn(C)c(C(=O)N2CCc3ccccc32)c1Br,-5%,0%,-4%,-18%,2%,-3%
COc1ccc(C(=O)Nc2cccc(C(=O)O)c2)cc1S(=O)(=O)N1CCCC1,?,11µM*,.,-10%,?,-1%
COc1cc(OC)cc(C(=O)Nc2cccc(C(C)=O)c2)c1,15%,?,10%,17%,18%,?
CCOc1ccc(OCc2cccc(C(=O)N/N=C/c3cccnc3)c2)cc1,0.1µM*,1.5µM*,0.13µM*,?,0.1µM*,0.23µM*
Cn1c(NCc2ccccc2)nc2c1c(=O)n(Cc1ccccc1)c(=O)n2C,-2%,7%,-17%,?,-5%,-6%
Clc1ccc(-c2nc3cnccn3c2NC2CCCC2)cc1,2%,-3%,-20%,-10%,-2%,-3%
CN1C(=O)C(Cc2c[nH]c3ccccc23)NC1=S (centres undefined),.,.,13µM*,.,.,.
Cc1cc(C(=O)Nc2sc3c(c2C#N)CCC3)no1,-3%,5.4µM*,?,?,29%,6.5µM*
COc1ccc(C(=O)c2oc3nc(C)cc(C)c3c2N)cc1,0%,12µM*,-9%,?,18%,1%
O=C(NCc1ccccc1Cl)c1ccc(Cn2c(SCc3ccccc3)nc3cccnc32)cc1,.,5.4µM*,.,.,.,.
O=C1c2ccccc2C(=O)N1CCCCc1cn(C[C@H]2CC[C@H](Cn3cc(CCCCN4C(=O)c5ccccc5C4=O)nn3)O2)nn1,.,.,.,8.2µM*,.,-6%
